We go through 112 compounds from PubChem BioAssay AID623911 (Vanderbilt High Throughput Screening Facility, 2012).

SMILES strings stand for the structures. Out of some 2,100 compounds screened, about 770 (37%) were called active.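 Rule for the calls: active = by-eye trace score of 1 for enhancers or -1 for inhibitors, so actives lie on both sides (some results past the limit were not filed as active); inactive = score 0, or 3 fluorescent, or 4 baseline rise.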 The list shows a part of the results.

This assay deals with G protein-activated inward rectifier potassium channel 2 (Homo sapiens) + G protein-activated inward rectifier potassium channel 1 (Homo sapiens) (UniProt P48051+P48549). The experiment in a line: GIRK1/2 thallium flux modulators, retest, confirmation, cell-based, HEK293 rmGlu8/hGIRK1/2, FluoZin-2 (AID 623911). As to conditions: HEK293 rmGlu8/hGIRK1/2, thallium flux FluoZin-2; actives lie on both sides; glutamate co-added at its EC20 level.
Chain of G protein-activated inward rectifier potassium channel 2 (Homo sapiens) + G protein-activated inward rectifier potassium channel 1 (Homo sapiens) (P48051 whole entry, looked up): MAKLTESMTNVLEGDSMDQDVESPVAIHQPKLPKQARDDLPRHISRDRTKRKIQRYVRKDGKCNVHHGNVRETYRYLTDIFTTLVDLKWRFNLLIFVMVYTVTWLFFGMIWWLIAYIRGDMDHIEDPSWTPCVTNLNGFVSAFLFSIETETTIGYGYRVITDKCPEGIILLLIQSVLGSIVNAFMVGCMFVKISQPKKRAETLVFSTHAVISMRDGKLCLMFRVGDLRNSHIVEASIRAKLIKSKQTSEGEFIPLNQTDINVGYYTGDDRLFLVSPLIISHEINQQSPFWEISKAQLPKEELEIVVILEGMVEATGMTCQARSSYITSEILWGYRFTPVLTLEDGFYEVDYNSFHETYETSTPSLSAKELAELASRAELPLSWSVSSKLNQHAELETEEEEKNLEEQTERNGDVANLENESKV
Chain of G protein-activated inward rectifier potassium channel 2 (Homo sapiens) + G protein-activated inward rectifier potassium channel 1 (Homo sapiens) (P48549 whole entry, looked up): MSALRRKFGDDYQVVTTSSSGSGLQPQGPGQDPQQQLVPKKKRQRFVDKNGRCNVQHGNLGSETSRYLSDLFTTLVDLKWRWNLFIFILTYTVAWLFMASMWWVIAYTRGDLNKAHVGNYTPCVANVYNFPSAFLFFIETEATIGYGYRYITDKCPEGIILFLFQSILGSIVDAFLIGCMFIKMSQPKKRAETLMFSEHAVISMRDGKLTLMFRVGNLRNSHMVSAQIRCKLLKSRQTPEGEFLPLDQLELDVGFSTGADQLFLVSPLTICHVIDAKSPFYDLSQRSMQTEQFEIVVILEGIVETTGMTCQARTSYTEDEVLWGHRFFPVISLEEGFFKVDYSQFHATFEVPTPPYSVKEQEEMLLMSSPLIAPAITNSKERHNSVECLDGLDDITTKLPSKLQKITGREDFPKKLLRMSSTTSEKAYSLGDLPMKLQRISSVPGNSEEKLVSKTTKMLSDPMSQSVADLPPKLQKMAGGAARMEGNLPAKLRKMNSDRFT
Take `O=C1Nc2cc(S(=O)(=O)N3CCCC3)ccc2N2CCCC12` (configuration not stated): the manual score was 0 (inactive).

Take `O=C(c1ccccc1Oc1ccccc1)N1CCN(c2ccccc2)CC1`: the manual score was -1 (active).

For the compound `Cc1cccc(C(=O)NC(=S)NNC(=O)c2cccs2)c1`, the manual score is 1 (active).

On to `CN(Cc1ccccc1)C(=S)NC(=O)c1ccc(-c2ccccc2)cc1`, for which the manual score was 0 (inactive).

On to `C=CCOc1ccc(/C(O)=C2/C(=O)C(=O)N(CCCN3CCOCC3)C2c2ccccc2)cc1` (configuration not stated), for which the manual score was 0 (inactive).

For the compound `CCc1c(C)c(C#N)c2nc3ccccc3n2c1NCc1ccco1`, the manual score is -1 (active).

For `O=C(NNc1ncc(C(F)(F)F)cc1Cl)c1c(Cl)cccc1Cl`, the manual score is 0 (inactive).

With `CCSc1nnc(NC(=O)c2nn(C(C)C)c(=O)c3ccccc23)s1`, the manual score is 0 (inactive).

Consider `O=C(Nc1ccccc1)c1ccccc1NS(=O)(=O)c1ccc(Cl)s1`, for which the manual score is -1 (active).

Regarding `O=c1c(-c2ccccc2)nc(-c2ccccc2)cn1O`, the manual score is 1 (active).

On to `O=C(Nc1nnc(-c2ccccc2F)s1)C1CCCO1` (configuration not stated), for which the manual score is 0 (inactive).

On to `CCc1nc(SCC(=O)Nc2nnc(CC)s2)c2c(C)c(C)sc2n1`, for which the manual score was 0 (inactive).

For the compound `CC(Oc1ccc(Cl)cc1)C(=O)N/N=C/c1ccsc1` (configuration not stated), the manual score was 1 (active).

For `CCN1CCCC1CNC(=O)C1CCN(Cc2nc(-c3cccc(Br)c3)oc2C)CC1` (configuration not stated), the manual score is -1 (active).

Regarding `COCCn1c(=S)[nH]c2cc(C(=O)N3CCN(c4ccc(F)cc4)CC3)ccc2c1=O`, the manual score is 0 (inactive).

For the compound `O=C(Nc1nnc(-c2ccc(Cl)cc2)o1)c1ccccc1Br`, the manual score is 1 (active).

For the compound `Cc1ccc(OC(=S)Nc2ccccc2)c(C)c1`, the manual score was 0 (inactive).

As to `CC(C)OC(=O)CC12CN3CN(C1)CC(CC(=O)OC(C)C)(C3)C2=O`, the manual score is 0 (inactive).

As for `Cc1cccc(NC(=S)NNC(=O)c2sccc2C)c1`, the manual score was 1 (active).

Consider `OCCCN=c1cc(-c2ccccc2)oc2ccc(Cl)cc12`, for which the manual score was -1 (active).

Regarding `S=C(Nc1cccc(Cl)c1)Nc1cccc2cnccc12`, the manual score is 1 (active).

On to `CCOC(=O)N1CCN(c2ccc3nnnn3n2)CC1`, for which the manual score was 0 (inactive).

As to `Cn1cccc1-c1nc2ccc(NC(=O)c3cccs3)cc2[nH]1`, the manual score is 0 (inactive).

With `O=C(NCCCn1ccnc1)Nc1ccc(Cl)c(Cl)c1`, the manual score is 0 (inactive).

With `Cc1c(C(=O)O)[nH]c2c1C(=O)CC(c1ccc(Cl)cc1)C2` (configuration not stated), the manual score was 0 (inactive).

Consider `Cc1cc(Cl)ccc1OCC(=O)Nc1ccccc1N1CCOCC1`, for which the manual score is -1 (active).

Turning to `Cc1cc2cc3c(cc2nc1SCC(=O)N1CCN(C(=O)c2ccco2)CC1)OCO3`, the manual score is 0 (inactive).

Turning to `Cc1oncc1C(=S)Nc1ccccc1`, the manual score was 0 (inactive).

With `O=C1c2ccsc2SCCN1Cc1c(Cl)cccc1Cl`, the manual score is -1 (active).

Take `CCN(CC)CCN(CC)Cc1ccccc1Br`: the manual score is -1 (active).

Take `CC(C)(C)c1ccc(C(=O)NC(=S)Nc2nc3c(s2)CCCC3)cc1`: the manual score is 0 (inactive).

With `COc1ccc(OCc2nc(N)nc(Nc3ccccc3)n2)cc1`, the manual score is 0 (inactive).

For `Cc1c(C(=O)N2CCc3ccccc32)oc2c1C(=O)CC(C)(C)C2`, the manual score is 0 (inactive).

`O=C(Nc1ccc(F)c(F)c1)NC1CCCCC1`: the manual score is 1 (active).

Consider `COc1cccc(/C=N/n2c(=S)n(C)c3ccccc32)c1OC`, for which the manual score was 0 (inactive).

Consider `COc1cccc(NC(=O)Cn2cc3c(n2)CCCCC3)c1`, for which the manual score was 1 (active).

With `Cc1[nH]n(-c2ccc(F)cc2)c(=O)c1/C=N/c1sc2c(c1C#N)CCCC2`, the manual score is 3 (inactive).

Turning to `Cc1sccc1C1C(C#N)=C(N)SC(N)=C1C#N`, the manual score was 0 (inactive).

For the compound `O=C(Cc1ccccc1)NC(=S)Nc1cccc(C(F)(F)F)c1`, the manual score is 0 (inactive).

Take `O=C(CSc1nnnn1-c1ccc(O)cc1)Nc1cccc(S(=O)(=O)N2CCCC2)c1`: the manual score was -1 (active).

Consider `Fc1ccccc1NC(=S)NN(Cc1ccccc1)c1ccccc1`, for which the manual score was -1 (active).

As for `CCCn1c(=O)c2ccccc2n2c(SCCOc3ccccc3F)nnc12`, the manual score was -1 (active).

With `COc1ccc(-c2c3c(=O)n(C)c(=O)n(C)c3cn2-c2ccccc2)cc1`, the manual score was 0 (inactive).

For `Cc1cc(C(=O)N2CCN(CCc3ccccc3)CC2)no1`, the manual score was 0 (inactive).

As to `c1ccc(-c2nnc3ccc(N4CCCC4)nn23)cc1`, the manual score is 0 (inactive).

Regarding `COC(=O)c1ccc(Cl)c(NC(=O)CN2CCN(C)CC2)c1`, the manual score was 0 (inactive).

`CCC1Oc2ccc(C)cc2N(CC(=O)N(Cc2ccc(C)o2)C2CCCC2)C1=O` (configuration not stated): the manual score was -1 (active).

Take `COc1ccc(/C=N/NC(=O)c2nc(-c3ccccc3)cc(-c3ccccc3)n2)cc1`: the manual score was 0 (inactive).

Regarding `O=C(NC(=S)NCc1ccc(-c2nc3ccccc3s2)cc1)c1ccco1`, the manual score was 0 (inactive).

As for `Cc1ccccc1C(=O)NNC(=O)C(=O)Nc1cccc(Cl)c1C`, the manual score is 1 (active).

For `O=C(NNC(=O)c1cc(-c2ccccc2)n(-c2ccccc2)n1)c1cccc([N+](=O)[O-])c1`, the manual score was 0 (inactive).

For `Clc1ccc(CSc2ncn(-c3ccccc3)n2)cc1`, the manual score was 0 (inactive).

For the compound `O=C1/C(=C/c2ccc(N3CCCC3)cc2)NC(=S)N1C1CC1`, the manual score was 3 (inactive).

As for `O=C(N1CCCCC1)N1CCN(C(=O)N(c2ccccc2)c2ccccc2)CC1`, the manual score was 0 (inactive).

Consider `CCNC(=S)N/N=C/c1c(Cl)cccc1Cl`, for which the manual score is 0.5 (inactive).

`CCCN(CCC)C(=S)NC(=O)c1ccc(-c2ccccc2)cc1`: the manual score was 1 (active).

Turning to `COc1ccc(Cn2c(=S)[nH]c3ccsc3c2=O)cc1`, the manual score was 1 (active).

For the compound `CSc1cccc(NC(=O)CN(c2ccccc2)S(=O)(=O)N(C)C)c1`, the manual score was 1 (active).

Regarding `Cc1ccc(NC(=O)COn2nnc3ccc(S(=O)(=O)N(C)C)cc32)cc1F`, the manual score is 0 (inactive).

Turning to `Cc1ccccc1Cn1cc(NC(=O)c2nc3ncccn3n2)cn1`, the manual score was 0 (inactive).

On to `O=C(Nc1nnc(-c2ccc(Cl)cc2)o1)c1nc2ccccc2s1`, for which the manual score was 1 (active).

As to `COc1cc(OC)cc(C(=O)NC(=S)NCCc2ccccc2)c1`, the manual score was 0 (inactive).

Turning to `CC(C)c1nc(N2CCOCC2)c(C#N)c2c1CCCC2`, the manual score is 0 (inactive).

For `Cc1cc(C=C2C(=O)c3ccccc3C2=O)c(C)n1-c1ccccc1`, the manual score is 0.5 (inactive).

For `Cc1ccc(C(=O)N/N=C(/CC(=O)c2cccs2)C(F)(F)F)cc1`, the manual score is 1 (active).

In the case of `CCCCCNc1nc(-c2ccccc2)cs1`, the manual score is 0 (inactive).

Turning to `Cc1ccc(C(=O)NC(=S)Nc2ccccc2C(F)(F)F)cc1C`, the manual score was 0 (inactive).

As for `CCn1c(NC(=S)Nc2ccccc2)nc2ccccc21`, the manual score was 0 (inactive).

In the case of `N#Cc1nc(Cc2ccccc2)oc1NCCc1ccccc1`, the manual score is -0.5 (inactive).

Consider `O=C(Cc1ccccc1)Nc1nc(-c2cccs2)cs1`, for which the manual score was 0 (inactive).

For the compound `O=C(CSc1nc2ccccc2n1CCc1ccccc1)N1CCOCC1`, the manual score was 0 (inactive).

Turning to `CCCc1ccc(OCC(=O)NNC(=S)NC(=O)c2ccco2)cc1`, the manual score was 1 (active).

In the case of `CCCCOc1cccc(OCCCC)c1C(=O)Nc1cc(C)on1`, the manual score was -1 (active).

In the case of `CCCN(CCC)CC(O)Cn1cc(/C=C/C(=O)c2cccs2)c2ccccc21` (configuration not stated), the manual score is 3 (inactive).

Regarding `CC1=NN(C(N)=S)C(=O)C1N=Nc1ccc(C)cc1C` (configuration not stated), the manual score is 0.5 (inactive).

For the compound `COc1ccccc1N(C)S(=O)(=O)c1ccc(C(=O)N(CC(N)=O)C(C)C)cc1`, the manual score was 0 (inactive).

In the case of `COC(=O)c1sccc1NC(=O)CSc1ccccc1NS(=O)(=O)c1ccc(Cl)cc1`, the manual score is 0 (inactive).

Take `CSc1nc(-c2ccccc2)[nH]c(=S)c1C(C)=O`: the manual score is 1 (active).

Turning to `COc1ccc(C(=O)Nc2ccccc2)cc1S(=O)(=O)Nc1cc(C)on1`, the manual score is 0 (inactive).

Take `O=C(NC(=S)Nc1cccc(Cl)c1N1CCCCC1)c1ccco1`: the manual score is 0 (inactive).

In the case of `O=C(Nc1nnc(-c2ccc3c(c2)CCCC3)o1)c1ccc(Cl)cc1Cl`, the manual score was 1 (active).

Turning to `S=c1[nH]nc(-c2ccco2)n1/N=C/c1cccc(Cl)c1Cl`, the manual score is 0 (inactive).

In the case of `COCCCNCCCOc1ccc(Cl)cc1Br`, the manual score was 0 (inactive).

For the compound `Cc1ccccc1NC(=S)NC(=O)c1cncc(Br)c1`, the manual score was 1 (active).

For `Cc1ccccc1C(=O)NNC(=S)NC(=O)c1ccc(Cl)cc1Cl`, the manual score was 1 (active).

On to `Cc1ccc(C(C(=O)NC2CCCC2)N2CCCC(C)C2)cc1` (configuration not stated), for which the manual score was -1 (active).

Consider `CC1CCCC(NC(=S)Nc2ccc(SC(F)F)cc2)C1C` (configuration not stated), for which the manual score was 1 (active).

On to `Cc1csc(SCC(=O)Nc2nc3ccccc3s2)n1`, for which the manual score was 0 (inactive).

For the compound `CC(=O)Nc1ccc(C(=O)CSc2nc3ccc(C)cc3[nH]2)cc1`, the manual score was 0 (inactive).

As to `O=C(CCCc1nc(-c2ccc(Cl)cc2)no1)Nc1cccnc1`, the manual score was 0 (inactive).

In the case of `Cc1cc(C)n(-c2ccc(C(=O)OCC(=O)Nc3ccc(Cl)c(S(=O)(=O)N(C)C)c3)cc2)n1`, the manual score was 1 (active).

As to `O=C(N/N=C/c1ccc(Sc2ccccn2)o1)c1cc2ccccc2cc1O`, the manual score was 1 (active).

For `Cc1sc2ncnc(N(C)Cc3cccs3)c2c1C`, the manual score is -1 (active).

`O=C(CSc1nnc(-c2cccnc2)o1)OC1CCCCC1`: the manual score was 0 (inactive).

Take `COc1ccccc1NC(=O)COc1ccc(Br)cc1CO`: the manual score is 0 (inactive).

Turning to `Cc1ccc(-c2[nH]n3c(=O)c4c(nc3c2C)CCCC4)cc1`, the manual score was 0 (inactive).

In the case of `CCCc1cc(=O)n2[nH]c(-c3ccc(Br)cc3)cc2n1`, the manual score is 0 (inactive).

Regarding `COC(=O)c1sc(N2C(=O)C(O)=C(C(=O)c3ccc(C)o3)C2c2ccc(F)cc2)nc1C` (configuration not stated), the manual score is 0 (inactive).

As to `Cc1cccc(S(=O)(=O)Nc2cccc3c2C(=O)c2ccccc2-3)c1`, the manual score was 0 (inactive).

Turning to `S=C(NCc1ccc(Cl)cc1Cl)Nc1ccccc1`, the manual score is 1 (active).

For the compound `Cc1ccccc1C(=O)NNC(=S)NC(=O)COc1ccccc1`, the manual score is 1 (active).

For `CCOC(=O)C(CC)Sc1nnc2cc(C)c3ccccc3n12` (configuration not stated), the manual score is 0 (inactive).

Consider `CCNC(=S)N/N=C1\C(=O)c2cccc3cccc1c23`, for which the manual score is 1 (active).

As to `CCn1c(O)c(N=NC(=O)CNc2cccc(C)c2)c2ccccc21`, the manual score was 0 (inactive).

Consider `O=C(NCc1cccs1)c1cccnc1C(=O)O`, for which the manual score is 0 (inactive).

Take `CC(=O)Oc1ccc(N(C(C)=O)S(=O)(=O)c2cccs2)c2ccccc12`: the manual score was 0 (inactive).

On to `COc1ccc(Nc2nc(-c3cccc([N+](=O)[O-])c3)nc3ccccc23)cc1`, for which the manual score is 0 (inactive).

With `CCOC(=O)Cc1csc(NC(=S)NC(=O)c2ccccc2C)n1`, the manual score is 1 (active).

As for `Cc1cccc(/C=c2\s/c(=C\C(=O)C(C)(C)C)[nH]c2=O)c1`, the manual score is 0 (inactive).

For `O=C(NC(=S)Nc1ccc2c(c1)OCCO2)c1ccccc1`, the manual score was 0.5 (inactive).

As for `CCN(C#N)c1nc(NC(C)C)nc(NC(C)C)n1`, the manual score was 0 (inactive).

On to `CC(C)CNC(=S)Nc1ccc(Oc2ccccc2)cc1`, for which the manual score is 1 (active).
